Laboratory results reported in PubChem BioAssay.
Inconclusive results are not listed. Active and inactive are the calls of the source. Unless noted, how the calls were made is not given here.

How the values were obtained:
[1] = compounds altering circadian rhythm period length – cell-based, LOPAC library, luminescence reporter (AID 2774); details: circadian reporter cells, at 7 µM, actives lie on both sides;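 further: values are relative to mean of DMSO wells on each plate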
[2] = P. berghei load reduction in hepatocytes – cell-based, HepG2, luciferase luminescence, HepG2 viability, primary screen (AID 624349; in the data active means parasite load remaining mostly below about 12%, no sharp cut-off; inactive means mostly above about 10%;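 further: 100% = mean of DMSO negative control wells on the same plate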); details: P. berghei liver stage in HepG2, luciferase luminescence, concentration not given here; parasite load remaining: stronger effect = lower value; viability: measured here: HepG2 viability without parasites
[3] = test system: Hepatitis C virus NS3 helicase; assay: blockers of NS3h binding to ssDNA – biochemical, fluorescence polarization, LOPAC1280 library, primary screen (AID 687035; in the data active means inhibition above about 37%); details: Purified HCV NS3 helicase, Cy5-dT15 ssDNA binding fluorescence polarization; stronger effect = higher value; concentration not given here
[4] = compounds altering Cy5-DNA-NS3h complex signal – biochemical, LOPAC1280, artefact control for HCV NS3 helicase inhibitor project (AID 687037); details: Cy5-DNA-NS3h complex fluorescence interference counterscreen
[5] = viability loss with induced miR-34 in A549 – imaging, A549 dox-inducible miR-34, nuclei and caspase counts, primary screen (AID 1347080;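 active means compounds whose cell count with miR-34 switched on is under 0.7 times the count with it off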); details: A549 miR-34 inducible, Hoechst nuclei count, 48 h
[6] = blockers of cellular phospholipid synthesis – cell-based, LOPAC library, screen 4, primary screen (AID 1347384); details: animal cells, phospholipid biosynthesis inhibition screen; at 10 µM
[7] = galactose survival enhancers in mitochondrial complex I cybrids – cell-based, galactose medium, ATP luminescence, primary screen (AID 1645843;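 active means z-score of at least 1.8 in each of two replicates, scored against plate mean and spread of sample wells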;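 further: positive z means more ATP and so rescue of galactose-driven cybrid death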); details: complex I mutant cybrid cells, 72 h, stronger effect = higher value
[8] = compounds altering viability of human ES cells (AID 493140); details: human embryonic stem cell survival screen; stronger effect = higher value;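 further: cells exposed to compounds for four days before counting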
[9] = molecular target: ATP-dependent translocase ABCB1 (Homo sapiens) (UniProt P08183); assay: P-glycoprotein substrate transport blockade – cell-based (AID 377; in the data active means fluorescence slope change above about 50%); details: MDR1-expressing cells, fluorescent substrate accumulation slope; stronger effect = higher value; concentration not given here
ATP-dependent translocase ABCB1 (Homo sapiens), sequence (P08183 whole entry, looked up): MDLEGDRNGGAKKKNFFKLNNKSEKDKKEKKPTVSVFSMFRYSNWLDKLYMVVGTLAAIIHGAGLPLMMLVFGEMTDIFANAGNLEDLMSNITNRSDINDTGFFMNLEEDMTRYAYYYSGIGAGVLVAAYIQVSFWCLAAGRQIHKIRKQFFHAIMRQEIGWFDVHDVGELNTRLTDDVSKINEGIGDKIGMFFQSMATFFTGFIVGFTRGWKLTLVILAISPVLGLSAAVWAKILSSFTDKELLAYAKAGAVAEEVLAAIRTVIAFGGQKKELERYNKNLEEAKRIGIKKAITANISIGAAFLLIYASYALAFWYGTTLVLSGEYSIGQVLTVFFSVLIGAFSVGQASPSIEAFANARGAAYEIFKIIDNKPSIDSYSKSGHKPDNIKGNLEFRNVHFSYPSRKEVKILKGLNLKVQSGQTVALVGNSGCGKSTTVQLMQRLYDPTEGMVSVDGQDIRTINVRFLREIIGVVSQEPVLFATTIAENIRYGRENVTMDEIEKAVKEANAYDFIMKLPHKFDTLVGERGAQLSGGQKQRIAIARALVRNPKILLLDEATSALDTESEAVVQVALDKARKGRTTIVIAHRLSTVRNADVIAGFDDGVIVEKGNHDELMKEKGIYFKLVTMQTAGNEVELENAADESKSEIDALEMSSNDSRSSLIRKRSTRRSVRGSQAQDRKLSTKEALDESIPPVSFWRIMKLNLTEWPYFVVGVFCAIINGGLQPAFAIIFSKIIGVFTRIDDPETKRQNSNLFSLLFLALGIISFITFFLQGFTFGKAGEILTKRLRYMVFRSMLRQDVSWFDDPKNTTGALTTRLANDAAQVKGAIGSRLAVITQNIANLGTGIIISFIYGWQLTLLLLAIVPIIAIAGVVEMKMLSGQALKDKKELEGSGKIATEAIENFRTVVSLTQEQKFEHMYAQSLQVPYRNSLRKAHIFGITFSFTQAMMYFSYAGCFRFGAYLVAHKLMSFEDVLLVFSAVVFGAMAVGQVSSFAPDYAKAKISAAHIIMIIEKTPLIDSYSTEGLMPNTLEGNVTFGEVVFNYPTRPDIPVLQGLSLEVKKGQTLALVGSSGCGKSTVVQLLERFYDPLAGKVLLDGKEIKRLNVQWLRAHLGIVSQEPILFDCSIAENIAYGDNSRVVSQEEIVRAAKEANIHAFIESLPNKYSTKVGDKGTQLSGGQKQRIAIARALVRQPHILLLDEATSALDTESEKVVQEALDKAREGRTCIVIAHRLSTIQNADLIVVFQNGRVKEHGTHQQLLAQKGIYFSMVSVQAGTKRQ

[10] = stronger effect = lower value, cell number ratio, induced over uninduced
[11] = measured here: relative caspase fold change +Dox/-Dox
[12] = measured here: total cells with miR-34 induction, stronger effect = lower value
[13] = measured here: total cells without miR-34 induction

Compound	period change [1]	parasite load remaining [2]	viability [2] [%]	inhibition [3]	fluorescence ratio (interference) [4]	fold change [5, 10]	fold change [5, 11]	cell count [5, 12]	cell count [5, 13]	outcome [6]	z-score [7]	survival [8]	fluorescence slope change [9]
N#CC(C#N)=C(N)/C(C#N)=C/c1ccc(O)cc1	-0.025 h (inactive)	31.2% (inactive)	70.9	-2% (inactive)	1 (inactive)	0.894 (inactive)	1.36	8590	9610	inactive	0.29 (inactive)		
CNCCNS(=O)(=O)c1cccc2cnccc12	0.23 h (inactive)	51% (inactive)	111	-6% (inactive)	0.9 (inactive)	1.05 (inactive)	1.37	10700	10200	inactive	-0.89 (inactive)	194 (active)	
NCCS(=O)O	0.035 h (inactive)			-3% (inactive)	1 (inactive)	1 (inactive)	0.978	10600	10500	inactive	0.415 (inactive)		
Brc1ccc([C@H]2CN3CCSC3=N2)cc1	-0.16 h (inactive)			0% (inactive)	0.9 (inactive)	1.04 (inactive)	1.3	9880	9490	inactive	0.145 (inactive)	79.5 (inactive)	
O=C(O)[C@H]1NCCC[C@H]1C(=O)O	0.06 h (inactive)			-2% (inactive)	1 (inactive)	1.06 (inactive)	2.09	10400	9820	inactive	0.52 (inactive)		
CC[C@H]1OC(=O)[C@H](C)C(O[C@H]2C[C@@](C)(OC)[C@@H](O)[C@H](C)O2)[C@H](C)[C@@H](OC2O[C@H](C)C[C@H](N(C)C)[C@H]2O)[C@](C)(O)C[C@@H](C)CN(C)[C@H](C)[C@@H](O)[C@]1(C)O (stereo not given in full)						1.06 (inactive)	1.99	10100	9500	inactive	-0.895 (inactive)		
S=C(Nc1ccccc1)Nc1nccs1	0.02 h (inactive)			-3% (inactive)	1 (inactive)	1.08 (inactive)	0.629	6230	5760	inactive	-1.19 (inactive)		65.3% (active)
Nc1ccn(C2O[C@H](CO)[C@@H](O)C2(F)F)c(=O)n1 (stereo not given in full)						1.18 (inactive)	1.01	1960	1660	inactive	-1.32 (inactive)		
CC(=O)/C(C)=N/O	0.15 h (inactive)					0.97 (inactive)	2.72	9060	9340	inactive	0.485 (inactive)		
[N-]=[N+]=Nc1ccc(C(=O)CSC[C@H](NC(=O)CC[C@H](N)C(=O)O)C(=O)NCC(=O)O)cc1	0 h (inactive)			-5% (inactive)	0.9 (inactive)	0.923 (inactive)	1.4	5390	5840	inactive	-1.12 (inactive)		
O=C1C2C=CC=CC2=NC(=S)N1CCN1CCC(=C(c2ccc(F)cc2)c2ccc(F)cc2)CC1 (stereo not given)	-0.295 h (inactive)			1% (inactive)	1 (inactive)	0.996 (inactive)	1.03	9730	9760	inactive	-0.96 (inactive)		
NCC1OC(O[C@@H]2[C@H](O)C(OC3C(O)C(N)CC(N)C3OC3OC(CO)C(O)C(O)C3N)O[C@@H]2CO)C(N)C(O)C1O (stereo not given in full)	0.005 h (inactive)			0% (inactive)	1 (inactive)	0.998 (inactive)	1.38	9490	9510	inactive	0.61 (inactive)		14.4% (inactive)
Nc1nc(Cl)nc2c1ncn2[C@@H]1O[C@H](CO)[C@H](O)C1O (stereo not given in full)	-0.125 h (inactive)			0% (inactive)	1 (inactive)	1.07 (inactive)	1.14	1860	1750	inactive	-0.705 (inactive)		
COc1cc(OC)c(/C=C2/C(=O)Nc3ccccc32)c(OC)c1	-0.54 h (inactive)	35.9% (inactive)	78.8	-1% (inactive)	1 (inactive)	1.2 (inactive)	0.628	2100	1750	inactive	-1.29 (inactive)		
C=CCN1CCc2c(cc(O)c(O)c2Cl)C(c2ccccc2)C1 (stereo not given)	0.25 h (inactive)			-4% (inactive)	1 (inactive)	1.02 (inactive)	1.32	7830	7660	inactive	-0.925 (inactive)		
Cc1cc(NC(=O)Nc2ccc3c(ccn3C)c2)sn1	-0.055 h (inactive)			-1% (inactive)	0.9 (inactive)	1.07 (inactive)	1.78	9080	8470	inactive	0.19 (inactive)		
Brc1cc2c(cc1[C@H]1Nc3ccccc3[C@H]3C=CC[C@H]31)OCO2						1.18 (inactive)	1.55	6800	5750	inactive	-0.59 (inactive)		
CC1(C)CCC=[N+]1[O-]	-0.065 h (inactive)			-2% (inactive)	1 (inactive)	0.955 (inactive)	0.876	9650	10100	inactive	0.285 (inactive)		
CCCC(=O)NCCc1c2n(c3ccc(OC)cc13)CCCc1ccccc1-2	0.06 h (inactive)			0% (inactive)	1 (inactive)	1.08 (inactive)	0.293	8600	7960	inactive	-0.27 (inactive)		
